Data from the supplement of paper PMC11417369.
± gives the standard deviation of the averaged measurements. The full ranking holds about 25,000 sequences; the median of “ln(normalized median fluorescence intensity)” is about 10, and the highest 2% start at about 12. The sample as a whole holds a higher share of the highest values than the screen did.

System: PfAP2-G AP2 domain (GST-tagged)
Test: gcPBM binding intensity (ln(normalized median fluorescence intensity)); higher = stronger DNA binding
Summary of the method: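 GST-tagged P. falciparum DNA-binding domains, expressed in E. coli (about 25 μg on average), were applied for 1 h to an Agilent 4 × 180k array of primer-extended double-stranded 36-bp intergenic genomic probes plus negative controls. The binding buffer was 1× PBS with 1% milk, 0.2 mg/ml BSA, 0.5% salmon testes DNA and 0.03% Triton X-100. Bound protein was detected with Alexa488 anti-GST antibody and scanned at 488 nm. Binding intensity is the highest Masliner-normalised natural-log median intensity across replicate spots of either probe orientation.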

Question: How did the “gcPBM binding intensity (ln)” value turn out when “TAAAAGTATATATATACACACATAAATATATATGTA [CACACA_site663]” was run?
Answer: 9.86 ± 0.14

Question: How did the “gcPBM binding intensity (ln)” value turn out when “AAAAAAAAAAAAAGTAGTACATAATATGTTCCTCCT [XGTACX_site8356]” was run?
Answer: 11.6 ± 1

Question: With “TATATATATATATATACATGCATACATATACATACA [TGCATGCA_site897]” as the sequence, how does the “gcPBM binding intensity (ln)” value read?
Answer: 10 ± 0.22

Question: How did the “gcPBM binding intensity (ln)” value turn out when “AAGGTATAGAAACACACACACGTGAATATAGTTTAA [CACACA_site5109]” was run?
Answer: 10.01 ± 0.028

Question: For “AAACGTGCGTATATGTGTACGCATATATATATATAT [XGTACX_site5252]”, which “gcPBM binding intensity (ln)” value is on record?
Answer: 11.6 ± 1

Question: For “AACACTACATAAAACTGTACAATAGTATTTTATTAT [XGTACX_site996]”, which “gcPBM binding intensity (ln)” value is on record?
Answer: 10.9 ± 0.49

Question: Which “gcPBM binding intensity (ln)” value does the source give for “AATGAATATTAAAGGAGTACACATAATAAGTAAGAA [XGTACX_site7354]” here?
Answer: 11.7 ± 0.99

Question: With “TACATACACGGACACACACACATATATATATATATA [CACACA_site5883]” as the sequence, how does the “gcPBM binding intensity (ln)” value read?
Answer: 11.3 ± 0.88

Question: How did the “gcPBM binding intensity (ln)” value turn out when “AATTTCAATTTCTGTTGTACACTTTTTAATAGTAAA [XGTACX_site4085]” was run?
Answer: 11.4 ± 0.88

Question: How did the “gcPBM binding intensity (ln)” value turn out when “AGGAAAAAAAAAATGACACACATATTTGAATTAAAA [CACACA_site1352]” was run?
Answer: 9.965 ± 0.007

Question: Which “gcPBM binding intensity (ln)” value does the source give for “TTTTTGTATTCTACCTTAACAATCTTAAAGATTTTT [CACACA_negctrl_site1157]” here?
Answer: 9.97 ± 0.11

Question: For “ATAAATAAAATAAAAGCACACAAAATGTAAATAATT [CACACA_site8895]”, which “gcPBM binding intensity (ln)” value is on record?
Answer: 10.04 ± 0.057

Question: How did the “gcPBM binding intensity (ln)” value turn out when “TAAAAATAGTATACAACACACGAGGGAAAATAAAGT [CACACA_site3837]” was run?
Answer: 10.34 ± 0.099

Question: How did the “gcPBM binding intensity (ln)” value turn out when “TATATAATATTACGTTGTACACTTTAATCTCCCTTC [XGTACX_site5577]” was run?
Answer: 11.1 ± 0.7

Question: How did the “gcPBM binding intensity (ln)” value turn out when “TATATTTATAACAACACACACAGATCATAAAACTGC [CACACA_site7086]” was run?
Answer: 10.2 ± 0.12

Question: For “AAAAAAAAAAAAAGGTGTACATGCAAAATAAATTCT [XGTACX_site4592]”, which “gcPBM binding intensity (ln)” value is on record?
Answer: 11.6 ± 0.93

Question: Which “gcPBM binding intensity (ln)” value does the source give for “TTTGTTCATATGAAATGTACAAAAAAAAAAAAAAAA [XGTACX_site8849]” here?
Answer: 10.8 ± 0.77

Question: “TTATGTACAATTTCTTCTTTCTTTTTTCCTAAAGAC [CACACA_negctrl_site1193]” was tested. Which “gcPBM binding intensity (ln)” value did it give?
Answer: 11.1 ± 0.57

Question: Which “gcPBM binding intensity (ln)” value does the source give for “AAAAAAAATTAGGAAACATGCATGTCCCGATAAATA [TGCATGCA_site149]” here?
Answer: 10.28 ± 0.049

Question: With “ATTTTTATTAAAATATGTACGTATTTTACTCATACA [XGTACX_site5330]” as the sequence, how does the “gcPBM binding intensity (ln)” value read?
Answer: 11.6 ± 0.8

Question: How did the “gcPBM binding intensity (ln)” value turn out when “AATTTGTTATGTATATGTACATAAATAGATATATGA [XGTACX_site3930]” was run?
Answer: 11.2 ± 0.7

Question: Which “gcPBM binding intensity (ln)” value does the source give for “ATAATATAATAAACGTGTACACAATTAAATTATTAT [XGTACX_site3491]” here?
Answer: 11.8 ± 0.76

Question: “AAAAATGAGTGACACACACACATATAAATATAAATA [CACACA_site7115]” was tested. Which “gcPBM binding intensity (ln)” value did it give?
Answer: 10.1 ± 0.25

Question: How did the “gcPBM binding intensity (ln)” value turn out when “TGTTAATAAAGGTGTACACAAAATAAAAAAAATTAT [CACACA_site4288]” was run?
Answer: 11.7 ± 0.92

Question: With “TTAAAATTAAAAATGCGTACACATATACATAAAAAA [XGTACX_site1915]” as the sequence, how does the “gcPBM binding intensity (ln)” value read?
Answer: 11.7 ± 1

Question: How did the “gcPBM binding intensity (ln)” value turn out when “ATATATATATTAACAATACACACGTGTATACCTTAT [CACACA_site2217]” was run?
Answer: 10.38 ± 0.078

Question: For “AATATTTTGATGTGTACACATTAATACAGTTTTACA [CACACA_site5711]”, which “gcPBM binding intensity (ln)” value is on record?
Answer: 11.7 ± 0.91

Question: For “TATATTTTTTTTGTGCGTACATACCATTTTAATAAT [XGTACX_site2751]”, which “gcPBM binding intensity (ln)” value is on record?
Answer: 11.7 ± 0.8

Question: For “TCAAAAATAAAGATCACACATATATATATATATATA [CACACA_site4381]”, which “gcPBM binding intensity (ln)” value is on record?
Answer: 10.3 ± 0.99

Question: With “ATATAAGATTTAAGAAGTACAATTATACAGTAGATC [XGTACX_site7501]” as the sequence, how does the “gcPBM binding intensity (ln)” value read?
Answer: 11.4 ± 0.88

Question: With “TTATATATATGACTTTGTACATATACATATTTTTTA [XGTACX_site4669]” as the sequence, how does the “gcPBM binding intensity (ln)” value read?
Answer: 10.7 ± 0.54

Question: “ATAAAGTATATTATATGTACATATATATATTATATA [XGTACX_site1345]” was tested. Which “gcPBM binding intensity (ln)” value did it give?
Answer: 11.1 ± 0.52

Question: For “AAAAAAATAAAATATATATATATATATATATATATA [GTGCAC_negctrl_site706]”, which “gcPBM binding intensity (ln)” value is on record?
Answer: 9.96 ± 0.89

Question: How did the “gcPBM binding intensity (ln)” value turn out when “AAAAAATGAAAAAACTGTACGCAATTTTGTTTTTAT [XGTACX_site2299]” was run?
Answer: 11.7 ± 1.2

Question: With “TTTTTTTTTTTTTTTTTTATATTTCATAATTTCATT [XGTACX_negctrl_site579]” as the sequence, how does the “gcPBM binding intensity (ln)” value read?
Answer: 9.33 ± 0.71

Question: “TTATAATTAAGATATAATCAATAATAACAAATGAAC [CACACA_negctrl_site1690]” was tested. Which “gcPBM binding intensity (ln)” value did it give?
Answer: 9.84 ± 0.014

Question: Which “gcPBM binding intensity (ln)” value does the source give for “TATTATAATATTTATACACACATAATTTTGATAAAT [CACACA_site583]” here?
Answer: 9.95 ± 0.16

Question: With “TATGTATGCCTGTTTTGTACTTAAGAAAATGTTGCT [XGTACX_site8443]” as the sequence, how does the “gcPBM binding intensity (ln)” value read?
Answer: 11 ± 0.57

Question: For “AAAATTTAAATAGGAAGTACGTTCACTAAGAAAATA [XGTACX_site6546]”, which “gcPBM binding intensity (ln)” value is on record?
Answer: 11 ± 0.57

Question: With “CTTTTGCCCAAAAAGGTACACACCACAAAGTACATA [CACACA_site8169]” as the sequence, how does the “gcPBM binding intensity (ln)” value read?
Answer: 11.9 ± 1.2

Question: How did the “gcPBM binding intensity (ln)” value turn out when “TTCTTTATTTTTTCTACACACATTATATATTCAAAG [CACACA_site5866]” was run?
Answer: 10.12 ± 0.099

Question: “TAAAAGAAATAATATACACACATATATAAAAATAAA [CACACA_site1329]” was tested. Which “gcPBM binding intensity (ln)” value did it give?
Answer: 9.87 ± 0.085

Question: For “TTTTTATAAGCATAAAGTACAAATATTTTTTAGTTG [XGTACX_site4140]”, which “gcPBM binding intensity (ln)” value is on record?
Answer: 11 ± 0.59

Question: How did the “gcPBM binding intensity (ln)” value turn out when “ATAGAATACATATATGAACACACAGAGTTTTAAAAA [CACACA_site8879]” was run?
Answer: 10.15 ± 0.042

Question: How did the “gcPBM binding intensity (ln)” value turn out when “TTTATTTTGATTTAATGTACAAATAGTAAAACAAAA [XGTACX_site4789]” was run?
Answer: 10.9 ± 0.49

Question: With “AAAAAAAAAACATACACACACACAAATATTTATATA [CACACA_site437]” as the sequence, how does the “gcPBM binding intensity (ln)” value read?
Answer: 9.85 ± 0.11

Question: How did the “gcPBM binding intensity (ln)” value turn out when “CGCATACACGGACACACACACACATATATATATATA [CACACA_site4520]” was run?
Answer: 11.3 ± 0.7

Question: “ATTATAACACCTCCCCCCCTTTTTTTATGAAGACCA [CACACA_negctrl_site1043]” was tested. Which “gcPBM binding intensity (ln)” value did it give?
Answer: 11.8 ± 0.86

Question: With “AGATAAAATAAATACACACACATAAATACGTACAAA [CACACA_site4739]” as the sequence, how does the “gcPBM binding intensity (ln)” value read?
Answer: 11.7 ± 0.74
